Out of some 1,300 compounds screened, about 360 (28%) were called active.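 The calls were made as follows: active = average inhibition of at least 50%, with Z-scores no higher than 3 in both the phospho-tyrosine peptide and fluorescence counterscreens; inactive = the rest.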 A selection follows.
Legend:
[1] = Nef-activated Hck kinase blockers, duplicate retest – biochemical, Z-Lyte FRET, 384-well, p-Tyr peptide counterscreen, confirmation (AID 463188); settings: Recombinant Hck-YEEI:Nef, Z-Lyte FRET kinase assay; measured here: p-Tyr peptide counterscreen; at 10 µM
[2] = biological target: Tyrosine-protein kinase HCK (Homo sapiens) (UniProt P08631); test: as above; settings: Recombinant Hck-YEEI:Nef, Z-Lyte FRET kinase assay; at 10 µM; stronger effect = higher value
Tyrosine-protein kinase HCK (Homo sapiens), sequence (P08631 whole entry, looked up): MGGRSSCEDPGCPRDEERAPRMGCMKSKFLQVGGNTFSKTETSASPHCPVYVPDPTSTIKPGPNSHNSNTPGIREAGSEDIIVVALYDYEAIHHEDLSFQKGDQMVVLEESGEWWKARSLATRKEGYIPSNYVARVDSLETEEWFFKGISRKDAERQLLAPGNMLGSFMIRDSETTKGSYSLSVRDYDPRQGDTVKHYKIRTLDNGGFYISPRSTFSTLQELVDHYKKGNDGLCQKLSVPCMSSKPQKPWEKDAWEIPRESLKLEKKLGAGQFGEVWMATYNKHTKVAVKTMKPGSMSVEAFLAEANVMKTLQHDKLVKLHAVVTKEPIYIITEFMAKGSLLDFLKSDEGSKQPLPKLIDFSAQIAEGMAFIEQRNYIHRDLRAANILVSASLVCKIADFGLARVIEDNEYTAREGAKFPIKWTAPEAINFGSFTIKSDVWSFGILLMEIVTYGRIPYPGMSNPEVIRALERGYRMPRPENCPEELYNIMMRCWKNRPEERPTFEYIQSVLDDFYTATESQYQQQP

| SMILES | z-score [1] | inhibition [2] | inhibition [1] |
| --- | --- | --- | --- |
| Oc1c(Cl)cc(Cl)c(Cl)c1Cc1c(O)c(Cl)cc(Cl)c1Cl | -1.64 | 12.2% (inactive) |  |
| COc1ccc(C(=O)n2nc(-c3ccc(Cl)cc3)nc2N)cc1OC | 3.28 | 2.06% (inactive) |  |
| N#Cc1c(-c2cccs2)nc(SCC(=O)c2ccc(Br)cc2)[nH]c1=O | -2.14 | 54.2% (active) |  |
| COc1cccc(CNC(=O)CCC2CCCN(Cc3ccc(OC(F)F)cc3)C2)c1 (configuration not stated) | 0.273 | 13.3% (inactive) |  |
| CC(C)(C)OC(=O)NCCCCCC(=O)N/N=C/c1coc2ccccc2c1=O | -0.798 | 80.9% (active) |  |
| CCn1c(=O)c2cc(C(=O)Nc3cccc(C(C)=O)c3)sc2c2ccccc21 | 0.522 | 30.2% (inactive) |  |
| COc1cccc(C(=O)c2cc3ccc(O)cc3oc2=O)c1 |  |  | 51.8 |
| Cc1cc(OC(=O)c2ccccc2Cl)ccc1N1C(=O)CCC1=O | 0.0636 | 11.5% (inactive) |  |
| CN(C(=O)COC(=O)c1cc(-c2ccco2)nc2ccccc12)C1CCS(=O)(=O)C1 (configuration not stated) | 0.38 | 49.5% (inactive) |  |
| COC(=O)C1=CN(Cc2ccc(OC)c(OC)c2)C=C(C(=O)OC)C1c1cccs1 |  |  | 22.9 |
| Cc1cccn2c(=O)c3cc(C#N)c(=O)n(CCCN4CCOCC4)c3nc12 |  |  | 248 |
| Cc1ncc(CC(=O)n2cc(C(=O)c3cc(Cl)ccc3O)cn2)s1 | -1.16 | 75% (active) |  |
| CN(CC(=O)Nc1cccc(F)c1)CC(=O)Nc1cccc([N+](=O)[O-])c1 | -0.0694 | 62.1% (active) |  |
| O=C(NNC(=O)c1csc(-c2cccnc2)n1)Nc1ccc(Cl)cc1 | -0.478 | 11.4% (inactive) |  |
| O=C1Oc2ccccc2C(=O)/C1=C/c1ccccc1O | -0.0667 | 30.1% (inactive) |  |
| Cc1ccc(-c2cc(C(=O)NCc3cn(C)nc3C)c3cc(Br)ccc3n2)cc1 | -0.98 | 46.1% (inactive) |  |
| O=C(CSc1cccc2cccnc12)N/N=C/c1cccnc1 | -0.0644 | 36.9% (inactive) |  |
| CN(C)S(=O)(=O)c1cccc(-c2nn(-c3ccccc3)cc2/C=C2\SC(=S)N(CC(=O)O)C2=O)c1 | -1.38 | 38.1% (inactive) |  |
| O=C(Nc1ccncc1)c1cc(-c2ccccn2)nc2ccc(Br)cc12 | 0.0526 | 76.4% (active) |  |
| Cc1ccc(/C=C/C(=O)Nc2ccc([N+](=O)[O-])c(NC(=O)/C=C/c3ccc(C)o3)c2)o1 | -2.13 | 51.4% (active) |  |
| CCn1c(=N)c(C(=O)NCCCOC)cc2c(=O)n3cccc(C)c3nc21 |  |  | 192 |
| O=C(Cc1ccccc1)Nc1cccc(C(=O)N/N=C/c2ccco2)c1 | -0.994 | 30% (inactive) |  |
| OC(c1nnc(-c2ccccc2)o1)c1cccs1 (configuration not stated) | -1.39 | 19.9% (inactive) |  |
| Cc1ccc(SC(CC(=O)c2ccc(C(C)(C)C)cc2)C(=O)O)cc1 (configuration not stated) | -0.516 | 20.8% (inactive) |  |
| Clc1ccc2c(c1)C1=C(C(c3ccncc3)O2)C(c2ccc(Br)cc2)n2ncnc2N1 (configuration not stated) | 1.34 | 92.8% (active) |  |

| SMILES | z-score [1] | inhibition [2] | inhibition [1] |
| --- | --- | --- | --- |
| COC(=O)c1ccc(OCC(O)CN(CCO)CC(O)Cn2ccc3ccccc32)cc1 (configuration not stated) | 3.64 | -1.67% (inactive) |  |
| O=[N+]([O-])c1cccc(Nc2c3ccccc3nc3ccccc23)c1 | 0.872 | 9.19% (inactive) |  |
| COC/C=C/C1=CC2=CC(=O)C(C)(OC(=O)CCC(=O)OC)C(=O)C2=CO1 (configuration not stated) | -0.884 | 43.8% (inactive) |  |
| Cc1ccc(S(=O)(=O)c2c(N)n(C)c3nc4ccccc4nc23)cc1 | 15.1 | 51.3% (inactive) |  |
| COCCCn1c(-c2cccs2)nc2nc3ccccc3nc21 |  |  | 61.4 |
| CCCCN(CCCC)CC(O)Cn1c2ccccc2c(=O)c2ccccc21 (configuration not stated) |  |  | 80.9 |
| O=C(O)CCn1cc(/C=C/C(=O)c2ccc(Cl)cc2)c(-c2cccc(Br)c2)n1 | -0.131 | 24.8% (inactive) |  |
| c1ccc(CSc2nnc(-c3ccco3)c(-c3ccco3)n2)cc1 | 0.442 | 26.4% (inactive) |  |
| COC(=O)Cc1cc(=O)oc2c(C)c(O)ccc12 |  |  | 94.6 |
| O=[N+]([O-])c1cc(Cl)cc(/C=N/NC(=S)Nc2cc(S(=O)(=O)N3CCOCC3)ccc2Cl)c1O | -0.299 | 63.6% (active) |  |
| Cc1cc(C)c2nc(-c3cccnc3)cc(C(=O)Nc3ccc(S(=O)(=O)Nc4onc(C)c4C)cc3)c2c1 | -1.22 | 40.5% (inactive) |  |
| O=C(NCc1ccccc1)C1CCCN(c2nc3ccsc3c(=O)s2)C1 (configuration not stated) | 2.05 | 18.7% (inactive) |  |
| C=C(C)COc1ccc(-c2nc(N)ncc2-c2ccccc2OC)c(O)c1 | -0.555 | 55.8% (active) |  |
| CCN(CC)c1ccc2cc(C(=O)O)c(=O)oc2c1 |  |  | 180 |
| COc1ccc(N=Cc2c(O)[nH]c3ccccc23)cc1OC | 2.53 | 67.3% (active) |  |
| O=C(Nc1ccc(S(=O)(=O)Nc2nccs2)cc1)c1cc(-c2ccncc2)nc2ccccc12 | -0.658 | 65.3% (active) |  |
| CCCn1c(=NC(C)=O)c(C(=O)OCC)cc2c(=O)n3ccccc3nc21 | 85.9 | 33.1% (inactive) |  |
| CC(=O)Oc1ccc2c(C)c(CC(C)O)c(=O)oc2c1 (configuration not stated) |  |  | 122 |
| CC(C)n1cnc2c(Nc3cccc(Cl)c3)nc(N(CCO)CCCO)nc21 | -1.42 | 92.6% (active) |  |
| Cc1cccc(-[n+]2c(-c3cccc(Br)c3)[nH]c3nc4ccccc4nc32)c1 | -0.694 | 13.5% (inactive) |  |
| CCOc1ccccc1C1C(C(=O)OC)=CN(C)C=C1C(=O)OC |  |  | 41.6 |
| CCOc1ccc(-c2nc(N)ncc2-c2ccccc2OC)c(O)c1 | -1.74 | 63.2% (active) |  |
| Cc1ccc(-n2c(=O)c(C#N)cc3c(=O)n4ccccc4nc32)cc1C |  |  | 15.8 |
| Cc1cc(/C=N/Nc2ccc([N+](=O)[O-])cn2)c(C)n1-c1cccc(C(=O)O)c1 | 0.131 | 38.5% (inactive) |  |

From PubChem BioAssay AID463188 (University of Pittsburgh Molecular Library Screening Center, 2010)
